PubChem BioAssay (Tox21)
Values joined by “and” are separate entries in the source; they are usually repeats but may differ in a detail not shown here. Equal values may be shown once. Records with an inconclusive call do not appear. A call without a number means that no potency is given here. Where a structure was tested more than once in an assay, its records may differ in their call. Active and inactive are the calls of the source. Unless noted, calls come from the whole dose curve.

Tests used:
[1] = Nuclear factor erythroid 2-related factor 2/antioxidant responsive element (Nrf2/ARE) small molecule agonists: qHTS cell viability counter screen in human keratinocytes (AID 1919968; active = well fitted curve in the direction sought with a large enough effect in the repeat runs; an effect the other way counts as inactive or inconclusive; note: nearly all actives have a fitted effect of over 55% in size; note: potency is the fitted concentration of half-maximal effect)
Procedure, shortened: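 Cytotoxicity was multiplexed with the Nrf2/ARE luciferase assay in the same wells. Stably transfected HaCaT keratinocytes were treated with test compounds for 23 h at 37 C. Cell viability was then measured by CellTiter-Fluor fluorescence.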

[2] = Nuclear factor erythroid 2-related factor 2/antioxidant responsive element (Nrf2/ARE) small molecule agonists: luciferase reporter gene qHTS assay in human keratinocytes (AID 1919969); note: nearly all actives have a fitted effect of over 35% in size; note: potency is the fitted concentration of half-maximal effect
[3] = biological target: Gonadotropin-releasing hormone receptor (Homo sapiens) (UniProt P30968); test: Human gonadotropin-releasing hormone receptor (GnRHR) small molecule agonists, calcium flux assay in GnRHR-HEK293 cells (AID 1920063); note: nearly all actives have a fitted effect of over 35% in size
Procedure, shortened: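 Agonist activity was measured as intracellular calcium flux in HEK293 cells engineered to stably express human GnRHR. After dye loading for 1 hour at 37 C, compounds in DMSO were added and fluorescence was followed for 3 minutes.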

[4] = biological target: KiSS-1 receptor (Homo sapiens) (UniProt Q969F8); test: Human kisspeptin (KISS1R) small molecule agonists, calcium flux assay in KISS1R-HEK293 cells (AID 1920064; active = well fitted curve in the direction sought with a large enough effect in the repeat runs; an effect the other way counts as inactive or inconclusive)
Procedure, shortened: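 Agonist activity is monitored as intracellular calcium rise in engineered HEK293 cells carrying human KISS1R. Cells are dye-loaded for 1 h at 37 C before compound addition, and fluorescence is recorded for 3 min.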

[5] = G protein-coupled receptor (GPCR) small molecule agonists, calcium flux assay: HEK293 wild type cell line counter screen (AID 1920065)
Procedure, shortened: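 Seed cells, incubate 18 h (37 C, 5% CO2); add calcium dye, 1 h at 37 C; pin-transfer compounds, ATP control or DMSO; read fluorescence 480/540 nm each second for 3 min.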

[6] = p53 small molecule agonists, cell-based qHTS assay with human liver microsomes: qHTS cell viability counter screen (AID 1963579); note: nearly all actives have a fitted effect of over 45% in size; note: potency is the fitted concentration of half-maximal effect
Procedure, shortened: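 Viability of p53RE-bla cells is measured as CellTiter-Glo luminescence following a 16 h, 37 C incubation with compound, liver microsomes from human donors and NADPH.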

[7] = p53 small molecule agonists, cell-based qHTS assay with rat liver microsomes: qHTS cell viability counter screen (AID 1963580); note: nearly all actives have a fitted effect of over 45% in size; note: potency is the fitted concentration of half-maximal effect
Procedure, shortened: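 Counter screen for cytotoxicity under metabolic activation: rat liver microsomes and NADPH, 0.5 mg/mL final each, added with compounds to p53RE-bla HCT-116 cells; 16 h at 37 C, then ATP luminescence read.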

[8] = p53 small molecule agonists, cell-based qHTS assay: qHTS cell viability counter screen (AID 1963581); note: nearly all actives have a fitted effect of over 45% in size; note: potency is the fitted concentration of half-maximal effect
Procedure, shortened: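 Viability was counter-screened in parallel with the p53 agonist reporter by measuring intracellular ATP luminescence in the same HCT-116 p53RE-bla wells after 16 h compound treatment at 37 C.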

[9] = biological target: 5-hydroxytryptamine receptor 2A (Homo sapiens) (UniProt P28223); test: 5-hydroxytryptamine receptor 2A (HTR2A) small molecule antagonists, cell-based qHTS assay (AID 1963586); note: nearly all actives have a fitted effect of over 45% in size; note: potency is the fitted concentration of half-maximal effect
Procedure, shortened: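 CHO cells stably expressing human HTR2A were plated for 18 h at 37 C, then loaded with calcium dye for 1 h. Compounds were preincubated 5 min at room temperature before DOI (4 nM solution) was added. Kinetic fluorescence was read for 3 min.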

[10] = biological target: 5-hydroxytryptamine receptor 2A (Homo sapiens) (UniProt P28223); test: 5-hydroxytryptamine receptor 2A (HTR2A) small molecule agonists, cell-based qHTS assay (AID 1963587); note: nearly all actives have a fitted effect of over 30% in size; note: potency is the fitted concentration of half-maximal effect
Procedure, shortened: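 HTR2A-CHO cells, plated 18 h at 37 C/5% CO2, dye-loaded 1 h at 37 C; compounds in DMSO added by pin tool (agonist mode). Intracellular calcium flux read as kinetic fluorescence on FDSS over 2 min at 1 s intervals.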

[11] = biological target: Muscarinic acetylcholine receptor M1 (Homo sapiens) (UniProt P11229); test: Cholinergic receptor muscarinic 1 (CHRM1) small molecule antagonists, cell-based qHTS assay (AID 1963588); note: nearly all actives have a fitted effect of over 40% in size; note: potency is the fitted concentration of half-maximal effect
Procedure, shortened: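 Compounds were tested at 15 concentrations in three independent runs. Dye-loaded CHRM1-CHO cells were exposed 5 min at room temperature before stimulation by acetylcholine added at 50nM. Intracellular calcium was read kinetically on FDSS for 3 min.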

[12] = biological target: Muscarinic acetylcholine receptor M1 (Homo sapiens) (UniProt P11229); test: Cholinergic receptor muscarinic 1 (CHRM1) small molecule agonists, cell-based qHTS assay (AID 1963589); note: nearly all actives have a fitted effect of over 35% in size
Procedure, shortened: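 Cells were plated and incubated 18 h at 37 C/5% CO2, loaded with calcium dye for 1 h at 37 C, then treated with compounds in DMSO. Fluorescence was recorded kinetically at 1 sec intervals.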

[13] = biological target: Beta-2 adrenergic receptor (Homo sapiens) (UniProt P07550); test: Adrenergic beta2 receptor (ADRB2) small molecule antagonists, cell-based qHTS assay (AID 1963592); note: series mostly up to about 92 µM; nearly all actives have a fitted effect of over 50% in size
Procedure, shortened: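 Assay format: CHO-ADRB2 cells, 18-20hr seeding at 37C/5% CO2, then compound plus 1nM isoproterenol agonist mix for 0.5hr RT. Homogeneous time-resolved fluorescence cAMP detection after 1hr, expressed as 665/615 nm ratio.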

[14] = biological target: Beta-2 adrenergic receptor (Homo sapiens) (UniProt P07550); test: Adrenergic beta2 receptor (ADRB2) small molecule agonists, cell-based qHTS assay (AID 1963593);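 note: CHO cells stably overexpressing human ADRB2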
Procedure, shortened: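 CHO cells stably over-expressing ADRB2 were plated overnight at 37C, then dosed with compounds plus a stimulation mix containing 100uM IBMX and 25uM Ro-20-1724 for 0.5hr at room temperature. cAMP was measured by HTRF competition, 1hr.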

[15] = biological target: D(2) dopamine receptor (Homo sapiens) (UniProt P14416); test: Dopamine D2 receptor (DRD2) small molecule agonists, cell-based qHTS assay (AID 1963594); note: nearly all actives have a fitted effect of over 35% in size
Procedure, shortened: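 HEK293 cells stably expressing DRD2 were cultured 24 h at 37 C, then given Ro20-1724 (0.1 mM final) and compounds for 10 min at room temperature. NKH477 (200nM) was then added for 30 min. cAMP was read by HTRF.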

[16] = biological target: D(2) dopamine receptor (Homo sapiens) (UniProt P14416); test: Dopamine D2 receptor (DRD2) small molecule antagonists, cell-based qHTS assay (AID 1963595; active = well fitted inhibition curve with a large enough effect in the signal ratio in the repeat runs, with a control signal flat; the % refers to the signal ratio; note: potency is the fitted concentration of half-maximal effect)
Procedure, shortened: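 HEK293 cells stably expressing DRD2 were preincubated with 0.1 mM Ro20-1724, then with compound for 10 min at room temperature. Cells were stimulated with 200 nM NKH477 plus 12 nM quinpirole for 30 min, and cAMP was read by HTRF.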

[17] = cAMP Responsive Elements (CRE) small molecule agonists, cell-based qHTS assay (AID 1963590)
Procedure, shortened: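 Cells carrying a CRE-driven beta-lactamase reporter (HEK 293T) are seeded, incubated overnight (18 h), and treated with test compounds for 3 h at 37 C; reporter activity is then detected with a FRET substrate after 2 h at room temperature.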

[18] = cAMP Responsive Elements (CRE) small molecule antagonists, cell-based qHTS assay (AID 1963591; active = well fitted inhibition curve with a large enough effect in the signal ratio in the repeat runs, not every such curve was filed as active; the % refers to the signal ratio)
Procedure, shortened: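 Cells (CRE-bla HEK 293T, DMEM with 10% dialyzed FBS and 25 mM HEPES) are seeded and incubated 18 h. Compounds are added with NKH477 agonist at 0.25 uM final for 3 h, then FRET substrate for 2 h.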

Beta-2 adrenergic receptor (Homo sapiens), sequence (P07550 whole entry, looked up): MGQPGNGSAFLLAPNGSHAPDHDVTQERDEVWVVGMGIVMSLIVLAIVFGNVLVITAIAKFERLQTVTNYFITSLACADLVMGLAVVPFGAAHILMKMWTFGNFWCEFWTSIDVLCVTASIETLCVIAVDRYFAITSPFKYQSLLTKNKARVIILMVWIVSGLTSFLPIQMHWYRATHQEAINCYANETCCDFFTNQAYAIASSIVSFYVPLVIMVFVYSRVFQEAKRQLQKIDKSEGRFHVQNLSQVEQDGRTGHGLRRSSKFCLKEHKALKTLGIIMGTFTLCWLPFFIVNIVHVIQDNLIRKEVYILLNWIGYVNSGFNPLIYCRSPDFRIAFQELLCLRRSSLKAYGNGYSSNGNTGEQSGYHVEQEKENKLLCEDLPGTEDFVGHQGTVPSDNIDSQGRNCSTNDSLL
D(2) dopamine receptor (Homo sapiens), sequence (P14416 whole entry, looked up): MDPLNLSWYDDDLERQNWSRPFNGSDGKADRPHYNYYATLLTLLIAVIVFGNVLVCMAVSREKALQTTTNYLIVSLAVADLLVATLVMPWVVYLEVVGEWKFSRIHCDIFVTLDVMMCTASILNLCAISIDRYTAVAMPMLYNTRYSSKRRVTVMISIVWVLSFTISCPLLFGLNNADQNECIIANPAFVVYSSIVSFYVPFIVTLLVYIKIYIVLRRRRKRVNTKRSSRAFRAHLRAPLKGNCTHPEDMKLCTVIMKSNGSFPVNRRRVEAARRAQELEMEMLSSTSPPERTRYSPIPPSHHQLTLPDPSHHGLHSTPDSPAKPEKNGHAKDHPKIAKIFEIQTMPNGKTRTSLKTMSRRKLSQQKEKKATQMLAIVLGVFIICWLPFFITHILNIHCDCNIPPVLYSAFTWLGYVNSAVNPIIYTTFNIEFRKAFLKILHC
Muscarinic acetylcholine receptor M1 (Homo sapiens), sequence (P11229 whole entry, looked up): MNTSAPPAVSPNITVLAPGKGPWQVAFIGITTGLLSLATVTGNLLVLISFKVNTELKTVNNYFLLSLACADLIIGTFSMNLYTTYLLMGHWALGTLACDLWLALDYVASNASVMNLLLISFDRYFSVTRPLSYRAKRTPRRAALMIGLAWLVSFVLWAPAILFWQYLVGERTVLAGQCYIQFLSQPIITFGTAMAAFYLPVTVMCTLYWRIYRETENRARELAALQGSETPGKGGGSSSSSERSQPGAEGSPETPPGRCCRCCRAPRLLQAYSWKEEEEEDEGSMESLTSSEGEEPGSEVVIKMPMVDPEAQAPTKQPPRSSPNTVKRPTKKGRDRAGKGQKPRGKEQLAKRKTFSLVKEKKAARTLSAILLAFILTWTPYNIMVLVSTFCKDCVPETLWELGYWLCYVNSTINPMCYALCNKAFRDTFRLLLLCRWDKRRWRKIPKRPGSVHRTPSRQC
5-hydroxytryptamine receptor 2A (Homo sapiens), sequence (P28223 whole entry, looked up): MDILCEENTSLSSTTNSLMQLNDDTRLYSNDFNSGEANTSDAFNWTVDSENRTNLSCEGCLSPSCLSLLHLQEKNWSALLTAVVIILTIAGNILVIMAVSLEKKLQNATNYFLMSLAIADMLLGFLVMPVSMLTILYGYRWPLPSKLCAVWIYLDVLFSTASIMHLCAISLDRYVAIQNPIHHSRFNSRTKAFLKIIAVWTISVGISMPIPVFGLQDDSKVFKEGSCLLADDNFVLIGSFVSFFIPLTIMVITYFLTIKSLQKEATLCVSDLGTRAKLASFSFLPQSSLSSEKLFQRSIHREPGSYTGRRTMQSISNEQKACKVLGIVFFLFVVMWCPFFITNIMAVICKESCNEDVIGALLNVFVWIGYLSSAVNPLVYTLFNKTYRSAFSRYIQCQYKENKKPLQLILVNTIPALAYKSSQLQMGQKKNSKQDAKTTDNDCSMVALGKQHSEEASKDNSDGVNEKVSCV
Gonadotropin-releasing hormone receptor (Homo sapiens), sequence (P30968 whole entry, looked up): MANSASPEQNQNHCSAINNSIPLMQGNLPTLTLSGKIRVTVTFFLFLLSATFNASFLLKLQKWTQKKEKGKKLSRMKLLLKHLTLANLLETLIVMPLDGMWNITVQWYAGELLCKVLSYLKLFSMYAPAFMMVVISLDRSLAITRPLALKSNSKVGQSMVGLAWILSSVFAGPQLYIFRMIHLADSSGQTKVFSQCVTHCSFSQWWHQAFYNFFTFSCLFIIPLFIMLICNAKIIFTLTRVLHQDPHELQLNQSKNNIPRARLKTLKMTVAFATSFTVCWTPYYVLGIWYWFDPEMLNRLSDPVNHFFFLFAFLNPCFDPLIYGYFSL
KiSS-1 receptor (Homo sapiens), sequence (Q969F8 whole entry, looked up): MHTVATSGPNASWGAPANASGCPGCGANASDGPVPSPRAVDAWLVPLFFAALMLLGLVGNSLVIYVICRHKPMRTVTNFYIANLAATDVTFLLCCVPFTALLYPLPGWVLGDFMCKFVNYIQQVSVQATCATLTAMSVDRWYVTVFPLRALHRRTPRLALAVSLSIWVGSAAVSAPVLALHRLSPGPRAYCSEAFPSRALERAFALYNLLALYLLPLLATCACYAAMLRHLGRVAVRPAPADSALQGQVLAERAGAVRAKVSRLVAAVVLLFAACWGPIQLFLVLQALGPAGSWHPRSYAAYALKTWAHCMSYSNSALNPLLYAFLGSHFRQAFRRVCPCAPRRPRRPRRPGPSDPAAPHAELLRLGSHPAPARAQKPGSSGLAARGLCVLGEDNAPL

Row | Structure (SMILES) | Potency [1] | Potency [2] | Potency [3] | Potency [4] | Potency [5] | Potency [6] | Potency [7] | Potency [8] | Potency [9] | Potency [10] | Potency [11] | Potency [12] | Potency [13] | Potency [14] | Potency [15] | Potency [16] | Potency [17] | Potency [18]
1 | O=C(O)CCCCCCCCCCC(=O)O | inactive | inactive | inactive | inactive | inactive | inactive | inactive | inactive | inactive | inactive | inactive | inactive | inactive | inactive | inactive | inactive |  | 
2 | CCCCCCCCCCCCCC[P+](CCCC)(CCCC)CCCC | 9.63 µM (active) and 24.3 µM (active) | inactive | inactive | inactive | inactive | 45.5 µM (active) and 20.4 µM (active) | 45.5 µM (active) and 40.8 µM (active) | 20.3 µM (active) and 25.7 µM (active) | 14.8 µM (active) and 18.8 µM (active) | 21.8 µM (active) and 54.9 µM (active) | inactive and 9.42 µM (active) | inactive | inactive | inactive | inactive | 17.1 µM (active) and 43.3 µM (active) |  | 
3 | CCCCCCCCCCCCOCC1CO1 (configuration not stated) | inactive | 46.3 µM (active) | inactive | inactive | inactive | inactive | inactive | inactive | inactive | inactive | inactive | inactive | inactive |  | inactive | inactive | inactive | inactive
4 | CCOC(=O)C(C)Oc1ccc(Oc2cnc3cc(Cl)ccc3n2)cc1 (configuration not stated) | inactive | inactive | inactive | inactive | inactive | inactive | inactive | inactive | inactive | inactive |  | inactive | inactive |  | inactive | inactive |  | 
5 | CCCCC(CC)COP(=O)(O)OCC(CC)CCCC (configuration not stated) | 54.6 µM (active) and 54.5 µM (active) | inactive | inactive | inactive | inactive | 36.4 µM (active) and 20.4 µM (active) | 28.9 µM (active) | 20.5 µM (active) and 25.7 µM (active) | inactive | inactive |  |  |  |  | inactive | inactive |  | inactive
6 | COc1c(Cl)ccc(Cl)c1C(=O)O | inactive | inactive | inactive | inactive | inactive | inactive | inactive | inactive | inactive | inactive | inactive | inactive | inactive | inactive | inactive | inactive | inactive | 
7 | c1ccc2c(c1)-c1cccc3c1c-2cc1ccccc13 | inactive | 23.8 µM (active) and 21.7 µM (active) | inactive | inactive | inactive | inactive | inactive | inactive | inactive | inactive |  | inactive | inactive |  | inactive | inactive | inactive | 
8 | O=C(O)c1cc2ccccc2cc1O | inactive | inactive | inactive | inactive | inactive | inactive | inactive | inactive | inactive |  | inactive |  | inactive | inactive | inactive | inactive |  | inactive
9 | OCCNCCO | inactive | inactive | inactive | inactive | inactive | inactive | inactive | inactive | inactive | inactive | inactive | inactive | inactive |  | inactive | inactive | inactive | inactive
10 | CCCCCC/C=C/C(=O)OC | inactive | inactive | inactive | inactive | inactive | inactive | inactive | inactive | inactive | inactive | inactive | inactive | inactive |  | inactive | inactive | inactive | inactive
11 | CC(=O)OCc1ccco1 | inactive | inactive | inactive | inactive | inactive | inactive | inactive | inactive | inactive | inactive | inactive | inactive | inactive |  | inactive | inactive | inactive | inactive
12 | OCC(CO)(CBr)CBr | inactive | inactive | inactive | inactive | inactive | inactive | inactive | inactive | inactive | inactive | inactive | inactive | inactive |  | inactive | inactive | inactive | 
13 | O=C(O)c1ccc(C(=O)O)c(C(=O)O)c1 | inactive | inactive | inactive | inactive | inactive | inactive | inactive | inactive | inactive |  | inactive | inactive | inactive |  | inactive | inactive | inactive | inactive
14 | C=C(c1ccc(C(=O)O)cc1)c1cc2c(cc1C)C(C)(C)CCC2(C)C | 27.3 µM (active) and 23.7 µM (active) | inactive | inactive | inactive | inactive | 20.4 µM (active) and inactive | inactive | inactive and 12.6 µM (active) | inactive |  | inactive and 18.3 µM (active) | inactive | inactive | inactive | inactive | inactive |  | inactive
